High-throughput results deposited in PubChem BioAssay by National Center for Advancing Translational Sciences (NCATS).
Hits are enriched below; roughly 11% of the tested compounds scored in any of these assays.
NPSR antagonist = blocks cAMP signaling of the human neuropeptide S receptor | CHO-NPSR cells, cAMP TR-FRET, antagonist mode | Potency, µM (top dose mostly 38.3 µM), for inactives: at the highest dose activity change, negative = inhibition, actives largely listed as inhibitors | actives 1% (n = 220,000) | AID 1461; active = well fitted curve in the direction sought with a large enough effect; inconclusive = small, poorly fitted or top-dose-only effect, or another doubt; inactive = no such curve, though single readings can be large; an effect the other way counts as inactive or inconclusive; also: potency is read from the fitted curve at half-maximal effect; nearly all actives have a fitted effect of over 50% in size
Target sequence (Q6W5P4 whole entry, looked up): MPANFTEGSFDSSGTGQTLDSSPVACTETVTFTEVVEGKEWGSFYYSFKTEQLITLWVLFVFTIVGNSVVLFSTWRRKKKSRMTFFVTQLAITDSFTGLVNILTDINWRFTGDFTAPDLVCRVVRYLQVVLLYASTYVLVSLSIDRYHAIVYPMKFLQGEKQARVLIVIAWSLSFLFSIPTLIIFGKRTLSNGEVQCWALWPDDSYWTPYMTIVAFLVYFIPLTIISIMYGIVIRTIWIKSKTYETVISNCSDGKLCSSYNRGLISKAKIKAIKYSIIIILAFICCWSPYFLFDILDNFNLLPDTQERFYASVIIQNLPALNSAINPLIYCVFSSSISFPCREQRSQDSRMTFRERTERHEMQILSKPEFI
PNC assembly inh = perinucleolar compartment assembly inhibition | PC3M PTB-GFP, PNC prevalence imaging, 16 h; stronger effect = lower value | activity change (PNC), negative = inhibition, % at 10 µM | actives 3.1% (n = 140,000);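 active = readout at or below -70, meaning at least 70% loss of cells showing the perinucleolar compartment, a nuclear body marking cancer cells; inconclusive = readout between -30 and a set limit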;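 also: plate controls were DMSO wells for no effect and camptothecin positive control wells for full effect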
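Read-out is percentage of cells bearing a perinucleolar compartment, from automated 20x imaging of fixed, Hoechst-stained PC3M PTB-GFP cells. Cells were seeded 4 h, then exposed 16 h to compound (23 nl of library stock) in duplicate plates.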
HPGD block = blocks human HPGD enzyme activity | AID 894 | purified HPGD, NADH fluorescence kinetic, PGE2 substrate | actives 4.3% (n = 150,000) | Potency, µM, without a hit: at the top dose activity change, negative = inhibition, actives largely listed as inhibitors; also: potency is read from the fitted curve at half-maximal effect
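NADH formation kinetics: reaction with 30 uM PGE2 and 1 mM NAD+ (final), 20 nM enzyme, Tris-HCl pH 8 with Tween 20, after 15 min compound preincubation at room temperature. Fluorescence change, last versus first of five reads.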
ALDH1A1 inh = ALDH1A1 (human) enzyme inhibition; P00352; Purified ALDH1A1, NADH fluorescence, propionaldehyde substrate; Potency, µM (top dose mostly 75.3 µM), for the others: top-dose activity, negative = inhibition, actives largely listed as inhibitors; actives 7.3% (n = 220,000); AID 1030;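 also: potency is read from the fitted curve at half-maximal effect; plate controls were no enzyme wells and a reference inhibitor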
IMPase cell inh = cell-permeable inhibitors of inositol monophosphatase (IMPase). P97697. CHO-M1 cells, IP1 accumulation, HTRF TR-FRET ratio. inhibition (IP1 accumulation), % at 46.1 µM. 120,000 tested, under 10 active. AID 901; active = well fitted curve in the direction sought with a large enough effect in the signal ratio, not every such curve was filed as active; inconclusive = small, poorly fitted or top-dose-only effect, or a change in a side signal; inactive = no such curve, though single readings can be large or run the other way; the % refers to the signal ratio;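 also: cells stimulated with carbachol in lithium chloride buffer; plate controls were DMSO basal wells for no effect and reference inhibitor wells for full effect; higher means more IMPase inhibition seen as more IP1 and lower FRET ratio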
Target sequence (P97697 whole entry, looked up): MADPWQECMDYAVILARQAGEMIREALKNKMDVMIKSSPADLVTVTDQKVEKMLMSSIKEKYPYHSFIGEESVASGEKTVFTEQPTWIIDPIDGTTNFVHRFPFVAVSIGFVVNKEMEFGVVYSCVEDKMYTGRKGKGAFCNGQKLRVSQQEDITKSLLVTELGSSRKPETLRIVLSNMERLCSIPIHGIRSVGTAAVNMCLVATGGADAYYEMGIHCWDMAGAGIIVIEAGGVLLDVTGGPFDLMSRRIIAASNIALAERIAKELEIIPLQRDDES
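Seeded CHO-M1 cells were dosed with compound at up to 46 uM, stimulated with carbachol for 30 min, then lysed in IP-One detection reagents. Higher IP1 lowers the TR-FRET signal.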
IMPase Li inh = membrane-permeable IMPase blocker, potentiated with lithium; CHO-M1 cells, IP1 TR-FRET (IP-One), carbachol + lithium; Potency, µM (doses to about 59.4 µM), for the others: at the highest dose activity, negative = IMPase inhibition, usual class: inhibitors; actives 0.35% (n = 210,000); active = well fitted curve in the direction sought with a large enough effect; inconclusive = small, poorly fitted or top-dose-only effect, or another doubt; inactive = no such curve, though single readings can be large; an effect the other way counts as inactive or inconclusive;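 also: IP1 builds up when IMPase is blocked and the TR-FRET signal falls; potency is read from the fitted curve at half-maximal effect; plate controls were basal vehicle for no effect and high inhibitor control for full effect; nearly all actives have a fitted effect of over 50% in size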
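Steps: plate 2000 CHO-M1 cells per well and culture 16–30 h; add compound and lithium; incubate 30 min, 37C; add d2-IP1 tracer and Eu cryptate anti-IP1 antibody in lysis buffer; read after 10 min at room temperature.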
The depositor's hits bear a star; ? = inconclusive; / = no result given; ! = not confirmed by another sample; [ ] = dose if it differs, or a comment. Unless noted, calls follow the shape of the dose curve; as a rule, active = well fitted inhibition curve with a large enough effect (not every such curve was filed as active); inconclusive = small, poorly fitted or top-dose-only effect, or another doubt; inactive = no such curve, though single readings can be large or run the other way. Unless noted, % is scaled to controls: 0 for no effect and ±100 for the full control effect.

SMILES | NPSR antagonist | PNC assembly inh | HPGD block | ALDH1A1 inh | IMPase cell inh | IMPase Li inh
CCOc1ccc(NC(=O)C2C3CCC4C(CCC32)C4(Cl)Cl)cc1 (stereo not given) | 4% | / | / | 0% | / | 7%
COCCn1c(=S)[nH]c2cc(C(=O)NCCCN3CCOCC3)ccc2c1=O | -13%[46.1 µM] | 8 | -15% | 16µM* | 6 | 10%[38.3 µM]
COc1cc(OC)cc(C(=O)N2CCN(Cc3ccccc3[N+](=O)[O-])CC2)c1 | 20% | / | / | 1.4µM* | / | 4%
Cn1c(-c2sc3ccccc3c2Cl)n[nH]c1=S | -9%[46.1 µM] | 17 | 20µM* | ? | -6 | 13%[38.3 µM]
O=C(O)c1ccc(-c2ccccc2C(F)(F)F)o1 | -7%[46.1 µM] | 1 | -7% | 5% | -1 | -3%[38.3 µM]
CCN(CC)c1ncnc2scc(C3COc4ccccc4O3)c12 (stereo not given) | 0%[46.1 µM] | -100* | -17% | 3% | ? | 21%
CCc1ccc2nc3c(c(C(=O)O)c2c1)CCC3 | -7%[46.1 µM] | ? | -15% | ? | -9 | 6%[38.3 µM]
Cc1ccc(NC(=O)/C=C\C(=O)O)c([N+](=O)[O-])c1 | 10% | -6 | -7% | 13µM* | 10 | 7%
COc1ccc(CNC(=O)c2ccc(S(=O)(=O)N3CCCC3)cc2)cc1OC | -18%[46.1 µM] | -4 | -14% | 10µM* | -1 | 9%[38.3 µM]
Cn1c2c(c(=O)c3ccccc31)CCC(C)(C)O2 | 5% | ? | 28µM* | 5% | / | -2%
CCCCOc1ccc2c(c1)C(=O)c1cc(O)ccc1-2 | 50% | / | / | 40µM* | / | -6%
COC(=O)C1=C(O)/C(=C\c2ccc(CNS(=O)(=O)c3ccc(Cl)cc3)o2)N=C1C | -33% | -10 | -10% | -8% | / | 8%
N#CC1=C(N)Nc2ncnn2C1c1ccccc1 (stereo not given) | 11% | 22 | -14% | 6% | / | -2%
COc1ccc(NC(=O)c2cccs2)cc1 | -1%[46.1 µM] | -18 | -9% | -4% | 6 | 5%
NC(N)=NC1=NC(=O)C(Cc2ccccc2Cl)S1 (stereo not given) | -13% | / | / | 7% | / | /
Cc1ccccc1C=Nc1ccccc1C(N)=O | 8% | -86* | ? | ? | / | -11%
CCOC(=O)NC(CC(=O)O)c1ccc(OC)cc1 (stereo not given) | -14%[46.1 µM] | -100* | 3% | 10% | 0 | -6%[38.3 µM]
CCOc1ccc2nc(SCC(=O)Nc3nonc3C)[nH]c2c1 | -8% | / | / | -2% | / | 5%
Cc1c(Cl)ccc2c1NC(=O)[C@]21[C@@H]2C(=O)N(Cc3ccccc3)C(=O)[C@@H]2[C@@H]2CCCN21 | -18%[46.1 µM] | -127* | -27% | 2.8µM* | -8 | 7%[38.3 µM]
COc1ccc(NC(=S)Nc2ccccc2OC)c(OC)c1 | -5% | / | / | 25µM* | / | 2%
COc1ccc(C2C(C(=O)Nc3ccccc3OC)=C(C)Nc3ncnn32)cc1 (stereo not given) | -10%[46.1 µM] | 35 | -10% | 14µM* | 4 | -3%[38.3 µM]
Cc1ccc(Cn2c(CN(C)Cc3ccccc3)nc3c2c(=O)n(C)c(=O)n3C)cc1 | -25%[46.1 µM] | -11 | -8% | 7.1µM* | 1 | 42%[38.3 µM]
COc1ccc(NC(=O)CSc2nc(-c3ccco3)cc(C(F)(F)F)n2)cc1Cl | / | / | / | / | -1 | /
O=C(Nc1ccc(Cl)cc1)N1N=CCC1c1ccccc1 (stereo not given) | 2% | / | / | / | / | /
COc1ccc(CNC(=O)COC(=O)Cc2ccc(Cl)cc2Cl)cc1 | 12% | 28 | -18% | ? | 9 | 6%
SMILES | NPSR antagonist | PNC assembly inh | HPGD block | ALDH1A1 inh | IMPase cell inh | IMPase Li inh
O=C(c1ccccc1Br)N1CCN(c2ccc([N+](=O)[O-])c(N3CCOCC3)c2)CC1 | -16% | / | / | 7.9µM* | / | -11%
CCn1c(=O)c([N+](=O)[O-])c(NC2CCS(=O)(=O)C2)c2ccccc21 (stereo not given) | 1% | / | / | / | / | /
COCCOC(=O)c1c(NC(=O)CN2CCc3ccccc32)sc(C(N)=O)c1C | 29% | / | / | 14µM* | / | /
CCC(=O)N(Cc1cc(=O)[nH]c2ccccc12)c1ccccc1C | 3% | / | / | -8% | / | /
COc1cccc(C(=O)Nc2ccc3c(c2)C(=O)c2ccccc2C3=O)c1 | -30% | ? | -20% | -5% | / | 1%
Cc1ccc(C(=O)NC(=S)Nc2cccc(NC(=O)c3ccccc3Cl)c2)cc1[N+](=O)[O-] | -12% | ? | -13% | 13µM* | / | -4%
CC(/C=C/c1ccco1)=N/NC(=O)c1ccc(C)nc1 | -17% | / | / | / | / | /
O=C(O)c1ccc(N/N=C/C=C/c2ccccc2)cc1 | -18% | / | / | / | / | /
CC1(C)Cc2c(C#N)c(N)sc(=S)c2CS1 | -20%[46.1 µM] | 11 | -12% | 7.1µM* | -2 | -5%[38.3 µM]
O=C(O)c1ccc(NS(=O)(=O)c2ccc3c(c2)C2C=CCC2C(c2ccccc2F)N3)cc1 (stereo not given) | 15% | / | / | ? | / | 0%
O=CN1CCN(c2ncnc3c2nnn3Cc2c(F)cccc2Cl)CC1 | -12% | / | / | -2% | / | 3%
CCOC(=O)c1csc(NC(=O)c2ccc(OC)c(OC)c2)n1 | ? | 22 | -8% | 3% | ? | ?
C=CCn1c(SCC(=O)c2cccs2)nnc1-c1cccc(OC)c1 | -14%[46.1 µM] | 13 | 20µM* | ? | 16 | 9%[38.3 µM]
CCCC(c1nnnn1CC(=O)OCC)N(Cc1cc2c(C)cc(C)cc2[nH]c1=O)C1CCCC1 (stereo not given) | -29%[46.1 µM] | -2 | -19% | 8.9µM* | -11 | 7%[38.3 µM]
CC1=NN(Cc2ccccc2)C(=O)C1C(c1ccncc1)C(C#N)C#N (stereo not given) | -11% | / | / | / | / | /
Cc1ccc(-c2nnn(CC(=O)N(Cc3cccs3)C(C(=O)NC3CCCC3)c3ccco3)n2)o1 (stereo not given) | 2%[46.1 µM] | 19 | -14% | 22µM* | -16 | 2%[38.3 µM]
COCC(=O)N1CCC2(CCCN(c3ccncc3)C2)CC1 | / | / | -5% | 2% | / | 9%
COC(=O)c1sccc1NC(=O)C1CC=CCC1C(=O)O (stereo not given) | ? | ? | -26% | ? | ? | 10µM*
Cc1ccc(S(=O)(=O)NCC2CCC(C(=O)NCc3ccccn3)CC2)cc1 (stereo not given) | 12% | / | / | 7.9µM* | / | -2%
Cc1cc(Cl)ccc1NC(=O)CCC(=O)N/N=C/c1cc([N+](=O)[O-])ccc1O | -1% | / | / | 0% | / | 2%
CCOc1ccc(/C=C2\SC(=S)N(Nc3ccccc3)C2=O)cc1OC | -15% | -18 | -7% | 3.2µM* | / | 14%
